Data as given in PubChem BioAssay.
Inconclusive results are not listed. The source made the active and inactive calls.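 Rule for the calls, unless noted: active = normalized viability below 100% at a tested concentration; inactive = the rest.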

Legend:
[1] = growth inhibition of DIPG glioma cells, dose response, cell-based, SU-DIPG-XVII, MIPE5.0, CellTiter-Glo, qHTS (AID 1347060; cut-off not given, nearly all actives have AC50 up to about 26 µM;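 for AC50: cells exposed to compound for 48 hours before viability readout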); conditions: SU-DIPG-XVII viability, CellTiter-Glo ATP luminescence
[2] = growth inhibition of DIPG glioma cells, dose response, cell-based, SU-DIPG-XIII, MIPE4.0, CellTiter-Glo, qHTS (AID 1347061; cut-off not given, nearly all actives have AC50 up to about 37 µM;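 note: cells exposed to compound for 48 hours before readout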); conditions: SU-DIPG-XIII viability, CellTiter-Glo ATP luminescence
[3] = growth inhibition of DIPG glioma cells, dose response, cell-based, SU-DIPG-IV, MIPE4.0, CellTiter-Glo, qHTS (AID 1347063; cut-off not given, nearly all actives have AC50 up to about 30 µM;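 note: compound exposure lasted 48 hours before the viability readout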); conditions: SU-DIPG-IV viability, CellTiter-Glo ATP luminescence
[4] = growth inhibition of DIPG glioma cells, dose response, cell-based, SU-DIPG-XIII, MIPE5.0, CellTiter-Glo, qHTS (AID 1347064; cut-off not given, nearly all actives have AC50 up to about 23 µM;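 for AC50: cells exposed to compound for 48 hours before the viability read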); conditions: SU-DIPG-XIII viability, CellTiter-Glo ATP luminescence
[5] = viability loss in pontine glioma line – cell-based, SU-DIPG-XXV, MIPE5.0, CellTiter-Glo, qHTS, dose response (AID 1347065; cut-off not given, nearly all actives have AC50 up to about 26 µM;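 note: cells exposed to compound for 48 hours before ATP readout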); conditions: CellTiter-Glo ATP luminescence
[6] = SU-DIPG-XXV glioma cell viability, MIPE5.0 library, qHTS (AID 1347068; cut-off not given, nearly all actives have IC50 up to about 30 µM;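 for IC50: cells exposed to compound for 48 hours before viability readout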)
[7] = sensitizers of A549 cells to miR-34 induction, primary screen, imaging, A549 dox-inducible miR-34, nuclei and caspase counts (AID 1347080;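 active = compounds whose cell count with miR-34 switched on is under 0.7 times the count with it off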); conditions: A549 miR-34 inducible, Hoechst nuclei count, 48 h
[8] = modifiers of HSF1 nuclear foci, imaging, Selleck Cancer Library (AID 1347162; in the data active = plate-normalised HSF1 focus index below about 0.46); conditions: human cells, at 10 µM; SSMD: measured here: HSF1 foci SSMD mean; cell count: measured here: cell number; plate-normalised HSF1 focus index: stronger effect = lower value
[9] = survival rescue of mitochondrial mutant cells in low glucose, primary screen, MELAS cybrids, Rieske KO mouse fibroblasts, CellTiter-Glo (AID 1508586;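 active = mean z-score across replicates of 1.96 or higher in either the MELAS or the Rieske mutant cell line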;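 note: z relative to plate mean and SD of compound and empty wells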)
[10] = JHH-DIPG-1 glioma cell viability, MIPE5.0 library, CellTiter-Glo luminescence, qHTS (AID 1347067; cut-off not given, nearly all actives have AC50 up to about 26 µM;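 note: cells exposed to compound for 48 hours before readout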); conditions: JHH-DIPG-1 glioma viability, CellTiter-Glo ATP luminescence
[11] = SU-DIPG-VI glioma cell viability, MIPE4.0 library, CellTiter-Glo luminescence, qHTS (AID 1347066; cut-off not given, nearly all actives have AC50 up to about 30 µM;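 note: cells exposed to compound for 48 hours before readout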); conditions: CellTiter-Glo ATP luminescence
[12] = ovarian cancer cell viability with rucaparib, profiling panel, oncology-focused library, rucaparib conditional (AID 1508598); conditions: patient-derived ovarian cancer cells, CellTiter-Glo viability, 144 h, stronger effect = lower value
[13] = stronger effect = lower value, cell number ratio, induced over uninduced
[14] = measured here: relative caspase fold change +Dox/-Dox
[15] = measured here: total cells with miR-34 induction, stronger effect = lower value
[16] = measured here: total cells without miR-34 induction
[17] = MELAS cybrid survival, CellTiter-Glo 48 h, stronger effect = higher value
[18] = Rieske KO mouse fibroblast survival, CellTiter-Glo 72 h

In the case of `COc1cc(Nc2ncc(F)c(Nc3ccc4c(n3)N(COP(=O)(O)O)C(=O)C(C)(C)O4)n2)cc(OC)c1OC`, the AC50 [1] was 1.05 µM (active), the AC50 [2] was 1.87 µM (active) and the AC50 [3] was 3.32 µM (active). For the same compound, the AC50 [4] was 3.72 µM (active), the AC50 [5] was 3.72 µM (active) and the IC50 [6] was 4.68 µM (active). The fold change [7, 13] was 0.857 (inactive), the fold change [7, 14] was 0.912 and the cell count [7, 15] was 1024. The cell count [7, 16] was 1190, the SSMD [8] was -2.78 and the cell count [8] was 7320. For the same compound, the plate-normalised HSF1 focus index [8] was 0.825 (inactive), the z-score [9, 17] was -0.637 (inactive) and the z-score [9, 18] was -0.181.
For `NC(=O)c1c(OCc2c(F)cc(Br)cc2F)nsc1NC(=O)NCCCCN1CCCC1`, the AC50 [1] was 4.68 µM (active), the AC50 [2] was 6.62 µM (active) and the AC50 [4] was 3.32 µM (active). For the same compound, the AC50 [5] was 3.32 µM (active), the AC50 [10] was 18.6 µM (active) and the IC50 [6] was 23.5 µM (active).
With `CO[C@@H](C(=O)N1Cc2[nH]nc(NC(=O)c3ccc(N4CCN(C)CC4)cc3)c2C1)c1ccccc1` the AC50 [1] was 0.525 µM (active), the AC50 [2] was 1.87 µM (active) and the AC50 [4] was 1.05 µM (active). The AC50 [5] was 0.372 µM (active), the outcome [11] was “inactive” and the SSMD [8] was 1.91. For the same compound, the cell count [8] was 6850, the plate-normalised HSF1 focus index [8] was 1.1 (inactive) and the viability ([12]; at 0.000305 µM, OCI-C5x cells, with rucaparib 10 µM, 100% = cells with rucaparib alone) was 122% (inactive). For the same compound, the viability ([12]; at 0.000305 µM, OCI-C5x cells, without rucaparib) was 95% (active), the viability ([12]; at 0.000305 µM, OCI-P5x cells, with rucaparib 20 µM, 100% = cells with rucaparib alone) was 88.8% (active) and the viability ([12]; at 0.000305 µM, OCI-P5x cells, without rucaparib) was 84.6% (active). For the same compound, the viability ([12]; at 0.00122 µM, OCI-C5x cells, with rucaparib 10 µM, 100% = cells with rucaparib alone) was 113% (inactive), the viability ([12]; at 0.00122 µM, OCI-C5x cells, without rucaparib) was 106% (inactive) and the viability ([12]; at 0.00122 µM, OCI-P5x cells, with rucaparib 20 µM, 100% = cells with rucaparib alone) was 89.5% (active). For the same compound, the viability ([12]; at 0.00122 µM, OCI-P5x cells, without rucaparib) was 84.3% (active), the viability ([12]; at 0.00488 µM, OCI-C5x cells, with rucaparib 10 µM, 100% = cells with rucaparib alone) was 96% (active) and the viability ([12]; at 0.00488 µM, OCI-C5x cells, without rucaparib) was 104% (inactive). For the same compound, the viability ([12]; at 0.00488 µM, OCI-P5x cells, with rucaparib 20 µM, 100% = cells with rucaparib alone) was 91.4% (active), the viability ([12]; at 0.00488 µM, OCI-P5x cells, without rucaparib) was 88.2% (active) and the viability ([12]; at 0.0195 µM, OCI-C5x cells, with rucaparib 10 µM, 100% = cells with rucaparib alone) was 96.4% (active). For the same compound, the viability ([12]; at 0.0195 µM, OCI-C5x cells, without rucaparib) was 81% (active), the viability ([12]; at 0.0195 µM, OCI-P5x cells, with rucaparib 20 µM, 100% = cells with rucaparib alone) was 95.5% (active) and the viability ([12]; at 0.0195 µM, OCI-P5x cells, without rucaparib) was 93.2% (active). The viability ([12]; at 0.0781 µM, OCI-C5x cells, with rucaparib 10 µM, 100% = cells with rucaparib alone) was 57.5% (active), the viability ([12]; at 0.0781 µM, OCI-C5x cells, without rucaparib) was 79.9% (active) and the viability ([12]; at 0.0781 µM, OCI-P5x cells, with rucaparib 20 µM, 100% = cells with rucaparib alone) was 91.5% (active). The viability ([12]; at 0.0781 µM, OCI-P5x cells, without rucaparib) was 73.7% (active), the viability ([12]; at 0.313 µM, OCI-C5x cells, with rucaparib 10 µM, 100% = cells with rucaparib alone) was 66.2% (active) and the viability ([12]; at 0.313 µM, OCI-C5x cells, without rucaparib) was 89.6% (active). The viability ([12]; at 0.313 µM, OCI-P5x cells, with rucaparib 20 µM, 100% = cells with rucaparib alone) was 75.2% (active), the viability ([12]; at 0.313 µM, OCI-P5x cells, without rucaparib) was 64.1% (active) and the viability ([12]; at 1.25 µM, OCI-C5x cells, with rucaparib 10 µM, 100% = cells with rucaparib alone) was 84.8% (active). For the same compound, the viability ([12]; at 1.25 µM, OCI-C5x cells, without rucaparib) was 112% (inactive), the viability ([12]; at 1.25 µM, OCI-P5x cells, with rucaparib 20 µM, 100% = cells with rucaparib alone) was 72.6% (active) and the viability ([12]; at 1.25 µM, OCI-P5x cells, without rucaparib) was 60% (active). For the same compound, the viability ([12]; at 5 µM, OCI-C5x cells, with rucaparib 10 µM, 100% = cells with rucaparib alone) was 71.1% (active), the viability ([12]; at 5 µM, OCI-C5x cells, without rucaparib) was 88.4% (active) and the viability ([12]; at 5 µM, OCI-P5x cells, with rucaparib 20 µM, 100% = cells with rucaparib alone) was 19.1% (active). The viability ([12]; at 5 µM, OCI-P5x cells, without rucaparib) was 17% (active).
For `O=C(O)Cn1nnc(-c2cc(N3CCC(Oc4cc(F)ccc4Br)CC3)no2)n1`, the outcome [1] was “inactive”, the outcome [2] was “inactive” and the outcome [3] was “inactive”. The outcome [4] was “inactive”, the outcome [11] was “inactive” and the outcome [10] was “inactive”. For the same compound, the outcome [6] was “inactive”, the fold change [7, 13] was 0.885 (inactive) and the fold change [7, 14] was 0.826. The cell count [7, 15] was 6300, the cell count [7, 16] was 7120 and the z-score [9, 17] was -0.382 (inactive). For the same compound, the z-score [9, 18] was 0.855.
With `Clc1ccc(C2(c3ccc(-c4cn[nH]c4)cc3)CCNCC2)cc1` the AC50 [1] was 18.6 µM (active), the outcome [2] was “inactive” and the AC50 [4] was 14.8 µM (active). The AC50 [5] was 10.5 µM (active), the outcome [11] was “inactive” and the fold change [7, 13] was 0.914 (inactive). For the same compound, the fold change [7, 14] was 1.06, the cell count [7, 15] was 2520 and the cell count [7, 16] was 2760. The z-score [9, 17] was 5.75 (active) and the z-score [9, 18] was -3.02.
